Some test systems named below: HCT-15 colon; HT29 colon; SNB-75 CNS; SNB-19 CNS; U251 CNS; PC-3 prostate; SK-MEL-5 melanoma; UACC-62 melanoma; LOX IMVI melanoma; SK-MEL-28 melanoma; SK-MEL-2 melanoma; EKVX NSCLC; SN12C renal; UO-31 renal; TK-10 renal; ACHN renal; CAKI-1 renal; A498 renal; CCRF-CEM leukemia; MOLT-4 leukemia.
What all share (assay): NCI-60 one-dose screen, 48 h (100 = growth as untreated, 0 = no growth, -100 = all killed)
Holding throughout (conditions): 10 µM unless noted

This is an account of results in PubChem BioAssay (NCI).

Each structure is given as a SMILES string. About 83,000 compounds went through this panel and 20% of them were active in at least one assay; those are over-represented in the sample as a whole.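 The endpoint reported here, percent growth, reads 100 for growth as untreated, 0 for no net growth and -100 for all cells dead.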 A number with no mark means an inactive call. Calls of active or inactive are those of the source. How the source made its calls: active means growth percent below 10; inactive means the rest.

For the compound `CCOC(=O)c1c(C(=O)c2cn(C)c3ccc(Br)cc23)c(-c2cn(C)c3ccc(Br)cc23)n(NC(=O)OC(C)(C)C)c1C`, the growth is 89% [100 µM] with HCT-15 colon; 90.5% [100 µM] with HT29 colon; -27.3% [100 µM] (active) with SNB-75 CNS; 50.8% [100 µM] with SNB-19 CNS; 60.7% [100 µM] in the assay with U251 CNS; 61.8% [100 µM] with PC-3 prostate. The growth was 90.6% [100 µM] in the assay on SK-MEL-5 melanoma; 65.7% [100 µM] with UACC-62 melanoma; 78% [100 µM] in the assay on LOX IMVI melanoma; 107% [100 µM] with SK-MEL-28 melanoma; 57.8% [100 µM] in the assay on SK-MEL-2 melanoma; 80.5% [100 µM] with EKVX NSCLC. For the same compound, the growth in the assay with SN12C renal was 92% [100 µM]; in the assay on UO-31 renal, 58.7% [100 µM]; with TK-10 renal, 69.2% [100 µM]; in the assay with ACHN renal, 78.9% [100 µM]; with CAKI-1 renal it was 43.9% [100 µM]; with A498 renal, 87.2% [100 µM]. Further, the figures for the growth with CCRF-CEM leukemia and with MOLT-4 leukemia were 102% [100 µM] and 99.5% [100 µM], respectively.
Regarding `C=CCN=c1sc2c(n1NC(=O)c1cc3ccc1CCc1ccc(cc1)CC3)C(=O)c1ccccc1C2=O`, the growth with HCT-15 colon was -68.3% (active); with HT29 colon, 26.1%; with SNB-75 CNS it was -94.6% (active); in the assay on SNB-19 CNS, 4.59% (active); with U251 CNS, 0.221% (active); in the assay on PC-3 prostate, 0.37% (active). Moreover, the growth with SK-MEL-5 melanoma is -98.5% (active); with UACC-62 melanoma it was -36% (active); in the assay on LOX IMVI melanoma it was -80.3% (active); with SK-MEL-28 melanoma, -35.4% (active); with SK-MEL-2 melanoma, -17.3% (active); with EKVX NSCLC, -20.2% (active). Further, the growth in the assay with SN12C renal was -96.6% (active); in the assay on UO-31 renal it was -35.2% (active); in the assay with TK-10 renal it was 58.3%; in the assay on ACHN renal, -95.3% (active); in the assay with CAKI-1 renal, 20.3%; with A498 renal, 56%. Also, the results for the growth in the assay on CCRF-CEM leukemia and with MOLT-4 leukemia were -3.65% (active) and -15.5% (active), respectively.
With `Cc1csc(Nc2nc(-c3ccccn3)nc(C(Cl)(Cl)Cl)n2)n1`, the growth with HCT-15 colon was 57.2%; in the assay on HT29 colon, 68%; with SNB-75 CNS, 90.1%; with SNB-19 CNS, 80.9%; in the assay with U251 CNS, 62.2%; in the assay on PC-3 prostate, 91.1%. Further, the growth is 86.2% with SK-MEL-5 melanoma; 84.3% in the assay with UACC-62 melanoma; 49.4% in the assay on LOX IMVI melanoma; 87.6% in the assay with SK-MEL-28 melanoma; 95.8% in the assay with SK-MEL-2 melanoma; 95.1% with EKVX NSCLC. Further, the growth in the assay with SN12C renal was 97.9%; in the assay with UO-31 renal it was 84.3%; with TK-10 renal, 94.8%; in the assay with ACHN renal it was 79.7%; with CAKI-1 renal it was 82.2%; in the assay on A498 renal, 90.7%. Besides, the growth in the assay on CCRF-CEM leukemia was 59.2%; in the assay with MOLT-4 leukemia, 67.9%.
With `C=CC(=O)N1CCN(c2cccc(Oc3nccc(Nc4nnc(-c5ccc(Br)cc5)s4)n3)c2)CC1`, the growth with HCT-15 colon is 40.3%; with HT29 colon it was 53.1%; with SNB-75 CNS it was 69.3%; in the assay on SNB-19 CNS it was 57.3%; in the assay with U251 CNS it was 56.8%; in the assay on PC-3 prostate, 61.1%. Further, the growth in the assay with SK-MEL-5 melanoma is 42.7%; in the assay on UACC-62 melanoma, 37%; in the assay on LOX IMVI melanoma, 59%; in the assay with SK-MEL-28 melanoma, 67.1%; in the assay on SK-MEL-2 melanoma, 54.7%; in the assay with EKVX NSCLC it was 93.9%. For the same compound, the growth in the assay on SN12C renal was 78.7%; with UO-31 renal, 66.7%; in the assay with TK-10 renal, 111%; in the assay on ACHN renal, 72.9%; in the assay with CAKI-1 renal, 38.9%; in the assay with A498 renal it was 79.7%. For the same compound, the growth is 69.5% in the assay on CCRF-CEM leukemia and 70.6% in the assay on MOLT-4 leukemia.
Turning to `N#Cc1nc(-c2ccccc2)oc1S(=O)(=O)N1CCN(c2ccccc2)CC1`, the growth in the assay with HCT-15 colon was 44.2%; in the assay on HT29 colon, 86.5%; with SNB-75 CNS it was 66.7%; in the assay on SNB-19 CNS, 99.6%; with U251 CNS, 98.9%; in the assay on PC-3 prostate it was 94.9%. Moreover, the growth is 90% in the assay on SK-MEL-5 melanoma; 84.4% with UACC-62 melanoma; 39.7% in the assay on LOX IMVI melanoma; 106% with SK-MEL-28 melanoma; 84.4% in the assay on SK-MEL-2 melanoma; 116% in the assay on EKVX NSCLC. Besides, the growth in the assay with SN12C renal was 88%; with UO-31 renal, 84.5%; in the assay on TK-10 renal, 104%; in the assay on ACHN renal, 102%; with CAKI-1 renal it was 109%; with A498 renal, 95.1%. The growth with CCRF-CEM leukemia is 2.42% (active); in the assay on MOLT-4 leukemia, 12.2%.
As for `CCCCC1=C(P(=O)(O)O)N[C@H](C(=O)O)CS1`, the growth in the assay with HCT-15 colon was 87.9%; with HT29 colon, 95.3%; in the assay on SNB-75 CNS it was 104%; in the assay with SNB-19 CNS it was 89%; with U251 CNS, 94.2%; with PC-3 prostate it was 90%. In addition, the growth was 98.8% with SK-MEL-5 melanoma; 85.1% in the assay with UACC-62 melanoma; 92.4% in the assay on LOX IMVI melanoma; 89.7% with SK-MEL-28 melanoma; 103% in the assay with SK-MEL-2 melanoma; 90.5% in the assay with EKVX NSCLC. For the same compound, the growth with SN12C renal was 88.2%; in the assay with UO-31 renal, 73.5%; in the assay on TK-10 renal, 94.8%; with ACHN renal, 97.9%; in the assay on CAKI-1 renal it was 94.1%; in the assay on A498 renal, 100%. In addition, the results for the growth in the assay on CCRF-CEM leukemia and with MOLT-4 leukemia were 96.8% and 102%, respectively.
`COC(=O)c1c(C)c2n(c1C)C(=O)C(c1ccccc1)=C2`: the growth with HCT-15 colon is 80.4%; in the assay with HT29 colon, 87.1%; in the assay with SNB-75 CNS, 53.2%; in the assay with SNB-19 CNS it was 85.7%; with U251 CNS it was 93.2%; in the assay with PC-3 prostate it was 84.4%. Besides, the growth in the assay with SK-MEL-5 melanoma was 84.2%; with UACC-62 melanoma, 58.7%; in the assay on LOX IMVI melanoma, 73.8%; with SK-MEL-28 melanoma, 91.2%; with SK-MEL-2 melanoma it was 77.7%; in the assay on EKVX NSCLC it was 10.2%. The growth is 78.7% with SN12C renal; 57.9% with UO-31 renal; 143% in the assay on TK-10 renal; 74% with ACHN renal; 33.1% in the assay with CAKI-1 renal; 84.2% in the assay with A498 renal. Moreover, the growth in the assay with CCRF-CEM leukemia was 92.8%; in the assay on MOLT-4 leukemia it was 66.8%.
